The full data set covers some 8,800 targets. This sample favours those with a hit. About 0.5% of all pairs of compound and target were hits.
What was measured:
Experiment in all cases: log2 fold change, soluble protein after heating vs DMSO (PISA); higher = thermal stabilisation; K562 lysate, 10 uM; active = over 0.2 and 3.5 SD of the protein, either way, in both replicates (recomputed)
erlotinib = compound: C#Cc1cccc(Nc2ncnc3cc(OCCOC)c(OCCOC)cc23)c1 [erlotinib]
Outline: (§1)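 Quantification was by TMTpro 16plex LC-MS/MS with equalised channel sums, applied to the supernatant after 21,000xg for 90 min. Samples were crude K562 extract at 1 mg/mL protein in PBS pH 7.4 with 1 mM MgCl2, treated with 10 μM compound for 30 min, heated for 3 min across 48°C-58°C, pooled and brought to 0.5% NP-40 at 4°C. Values are log-two fold changes in thermal stability relative to solvent controls, from duplicates.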

[1] = compound: C/C(=N\NC(=O)C1=CC(=CC=C1)S(=O)(=O)N2CCOCC2)/C3=C(C=CC(=C3)Cl)O
Outline: as §1

[2] = compound: C1=CC(=CC=C1C2=NC3=C(N2)C=C(C=C3)C(=O)N)OC4=CC=C(C=C4)Cl
Outline: as §1

[3] = compound: C1=CC2=C(C=CC(=C2)/C=C\3/C(=O)NC(=NCC4=CC=CS4)S3)N=C1
Outline: as §1

[4] = compound: C1=CC2=NC=CN=C2C=C1/C=C/3\C(=O)NC(=O)S3
Outline: as §1

[5] = compound: C1=CC=C(C=C1)C2=NC(=C(N2)C3=CC=NC=C3)C4=CC(=C(C=C4)Cl)O
Outline: as §1

[6] = compound: C1=CC=C2C(=C1)C3=NNC4=CC=CC(=C43)C2=O
Outline: as §1

[7] = compound: C1CCN(C1)C(=O)NC2=CC=CC(=C2)NC3=NC=C(C(=N3)NCCC4=CN=CN4)Br
Outline: as §1

[8] = compound: C1CN(CCC1(CC2=CC=C(C=C2)Cl)N)C3=NC=NC4=C3C=CN4
Outline: as §1

IRAK-1-4 Inhibitor I = compound: C1COCCN1CCN2C3=CC=CC=C3N=C2NC(=O)C4=CC(=CC=C4)[N+](=O)[O-] [IRAK-1-4 Inhibitor I]
Outline: as §1

ibrutinib = compound: C=CC(=O)N1CCC[C@@H](n2nc(-c3ccc(Oc4ccccc4)cc3)c3c(N)ncnc32)C1 [ibrutinib]
Outline: as §1

[9] = compound: CC(=O)c1cnc2ccc(-c3cc(Cl)c(O)c(Cl)c3)nc2c1N[C@H]1CC[C@H](CN(C)C)CC1
Outline: as §1

ralimetinib = compound: CC(C)(C)Cn1c(N)nc2ccc(-c3[nH]c(C(C)(C)C)nc3-c3ccc(F)cc3)nc21 [ralimetinib]
Outline: as §1

[10] = compound: CC(C)(O)CC(=O)NCCn1ccc2ncnc(Nc3ccc(Oc4cccc(C(F)(F)F)c4)c(Cl)c3)c21
Outline: as §1

[11] = compound: CC(C)C1=C2N=C(C=C(N2N=C1)NCC3=CC=CC=C3)NCCCCCCN
Outline: as §1

[12] = compound: CC1=C(C(CC(=O)N1)C2=CC=C(C=C2)C(F)(F)F)C(=O)NC3=C(C=C4C(=C3)C=NN4)F
Outline: as §1

[13] = compound: CC1=C(C2=C(C=C1)C(=O)C3=CC=CC=C3N2CCCN)C
Outline: as §1

[14] = compound: CC1=C(C=C(C=C1)NC(=O)C2=CC(=CC=C2)C(C)(C)C#N)NC3=CC4=C(C=C3)N=CN(C4=O)C
Outline: as §1

[15] = compound: CC1=C(C=C(C=C1)NC(=O)C2=CC(=CC=C2)N(C)C)NC(=O)C3=CC=C(C=C3)O
Outline: as §1

[16] = compound: CC1=CC=C(C=C1)SC2=C3C=C(SC3=CN=C2)C(=O)N
Outline: as §1

Measured: log2 fold change

RCAN1 (UniProt P53805)
inactive: erlotinib 0.06 | [1] -0.206 | [2] -0.033 | [3] -0.018 | [4] -0.04 | [5] 0.008 | [6] 0.045 | [7] -0.095 | [8] 0.016 | IRAK-1-4 Inhibitor I -0.024 | ibrutinib -0.019 | [9] 0.003 | ralimetinib -0.004 | [10] 0.012 | [11] 0.002 | [12] 0.026 | [13] -0.027 | [14] 0.085 | [15] -0.02 | [16] 0.02

RBSN (UniProt Q9H1K0)
Sequence of UniProt Q9H1K0 (Q9H1K0 whole entry, looked up): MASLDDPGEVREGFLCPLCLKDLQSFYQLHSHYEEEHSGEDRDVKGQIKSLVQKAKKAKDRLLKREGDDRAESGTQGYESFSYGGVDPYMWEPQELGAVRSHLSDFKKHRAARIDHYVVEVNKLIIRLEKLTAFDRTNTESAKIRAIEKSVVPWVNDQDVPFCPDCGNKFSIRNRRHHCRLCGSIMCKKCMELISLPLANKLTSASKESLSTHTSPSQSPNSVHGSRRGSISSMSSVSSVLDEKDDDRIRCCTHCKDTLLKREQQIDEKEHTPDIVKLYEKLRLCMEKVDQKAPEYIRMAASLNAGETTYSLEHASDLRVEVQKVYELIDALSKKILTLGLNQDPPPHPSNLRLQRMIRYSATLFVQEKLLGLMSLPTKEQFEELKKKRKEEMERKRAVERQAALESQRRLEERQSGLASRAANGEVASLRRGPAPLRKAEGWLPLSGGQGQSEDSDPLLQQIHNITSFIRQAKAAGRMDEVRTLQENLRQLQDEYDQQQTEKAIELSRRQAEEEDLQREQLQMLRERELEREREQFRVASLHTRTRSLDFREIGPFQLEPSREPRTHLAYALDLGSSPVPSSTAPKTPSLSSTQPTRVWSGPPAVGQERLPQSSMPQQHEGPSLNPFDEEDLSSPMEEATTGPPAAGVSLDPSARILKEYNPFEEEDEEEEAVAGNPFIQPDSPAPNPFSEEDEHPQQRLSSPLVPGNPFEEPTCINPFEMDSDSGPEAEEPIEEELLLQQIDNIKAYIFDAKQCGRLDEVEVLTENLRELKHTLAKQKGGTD
inactive: erlotinib -0.067 | [1] -0.215 | [2] 0.004 | [3] -0.014 | [4] -0.004 | [5] 0.005 | [6] 0.043 | [7] 0.015 | [8] 0.063 | IRAK-1-4 Inhibitor I 0.025 | ibrutinib 0.018 | [9] 0.043 | ralimetinib -0.014 | [10] -0.007 | [11] 0.043 | [12] 0.025 | [13] -0.032 | [14] 0.044 | [15] 0.003 | [16] 0.035

RETREG2 (UniProt Q8NC44)
Sequence of UniProt Q8NC44 (Q8NC44 whole entry, looked up): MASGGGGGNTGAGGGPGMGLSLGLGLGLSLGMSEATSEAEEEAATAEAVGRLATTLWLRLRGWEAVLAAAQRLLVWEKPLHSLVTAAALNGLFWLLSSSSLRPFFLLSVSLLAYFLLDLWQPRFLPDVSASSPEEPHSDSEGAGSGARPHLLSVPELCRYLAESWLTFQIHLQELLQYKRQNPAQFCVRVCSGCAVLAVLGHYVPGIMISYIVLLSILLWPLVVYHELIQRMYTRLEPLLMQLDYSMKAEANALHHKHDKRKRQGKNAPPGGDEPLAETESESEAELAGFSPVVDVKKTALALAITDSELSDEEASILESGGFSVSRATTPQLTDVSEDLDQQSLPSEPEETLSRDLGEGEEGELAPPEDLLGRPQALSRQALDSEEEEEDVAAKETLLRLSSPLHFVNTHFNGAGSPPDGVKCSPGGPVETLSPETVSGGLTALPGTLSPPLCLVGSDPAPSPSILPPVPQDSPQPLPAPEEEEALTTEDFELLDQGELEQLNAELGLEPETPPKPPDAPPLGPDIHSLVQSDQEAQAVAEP
inactive: erlotinib -0.08 | [1] 0.036 | [2] -0.115 | [3] -0.055 | [4] 0.049 | [5] 0.035 | [6] -0.063 | [7] 0.022 | [8] 0.075 | IRAK-1-4 Inhibitor I 0.106 | ibrutinib 0.011 | [9] 0.009 | ralimetinib 0.071 | [10] -0.129 | [11] 0.062 | [12] 0.127 | [14] 0.051 | [15] 0.116 | [16] 0.011

RXRB isoform 3 (UniProt P28702)
inactive: erlotinib -0.025 | [1] 0.006 | [2] -0.038 | [3] -0.014 | [4] 0.051 | [6] -0.039 | [7] 0.011 | [8] -0.015 | ibrutinib 0.047 | [9] -0.037 | [11] 0.106 | [12] 0.026 | [13] -0.005 | [14] 0.011 | [16] -0.109

SERINC3 (UniProt Q13530)
inactive: erlotinib 0.068 | [1] 0.145 | [2] 0.065 | [3] 0.073 | [4] 0.021 | [5] -0.02 | [6] -0.101 | [7] -0.03 | [8] 0.024 | IRAK-1-4 Inhibitor I 0.018 | ibrutinib 0.06 | [9] -0.082 | ralimetinib 0.01 | [10] -0.003 | [11] -0.016 | [12] -0.012 | [13] -0.055 | [14] 0.049 | [15] -0.042 | [16] -0.011

RNPS1 (UniProt Q15287)
Sequence of UniProt Q15287 (Q15287 whole entry, looked up): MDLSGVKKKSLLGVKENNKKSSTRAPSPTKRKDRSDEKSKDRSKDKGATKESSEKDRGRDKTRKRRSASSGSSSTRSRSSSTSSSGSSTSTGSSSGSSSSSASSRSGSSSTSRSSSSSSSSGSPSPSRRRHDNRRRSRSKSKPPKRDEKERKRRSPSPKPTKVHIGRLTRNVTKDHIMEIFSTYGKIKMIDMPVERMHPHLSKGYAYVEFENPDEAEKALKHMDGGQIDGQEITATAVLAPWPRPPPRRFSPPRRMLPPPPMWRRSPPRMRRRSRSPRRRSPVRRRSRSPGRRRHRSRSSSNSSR
inactive: erlotinib -0.008 | [1] -0.105 | [2] 0.025 | [3] -0.151 | [4] -0.005 | [5] -0.006 | [6] 0.027 | [7] -0.016 | [8] -0.073 | IRAK-1-4 Inhibitor I 0.023 | ibrutinib 0.04 | [9] 0.042 | ralimetinib 0.007 | [10] 0.006 | [11] 0.005 | [12] 0.138 | [13] 0.003 | [14] -0.057 | [15] -0.032 | [16] -0.032

RIPK1 (UniProt Q13546)
inactive: erlotinib -0.026 | [1] -0.01 | [2] -0.017 | [3] -0.022 | [4] -0.015 | [5] 0.008 | [6] 0.08 | [7] 0.031 | [8] -0.057 | IRAK-1-4 Inhibitor I 0 | ibrutinib -0.02 | [9] -0.025 | ralimetinib -0.009 | [10] -0.011 | [11] 0.018 | [12] 0.001 | [13] -0.013 | [14] 0.001 | [15] -0.02 | [16] 0.003

RALGAPA1 isoform 6 (UniProt Q6GYQ0)
Sequence of UniProt Q6GYQ0 (Q6GYQ0 whole entry, looked up): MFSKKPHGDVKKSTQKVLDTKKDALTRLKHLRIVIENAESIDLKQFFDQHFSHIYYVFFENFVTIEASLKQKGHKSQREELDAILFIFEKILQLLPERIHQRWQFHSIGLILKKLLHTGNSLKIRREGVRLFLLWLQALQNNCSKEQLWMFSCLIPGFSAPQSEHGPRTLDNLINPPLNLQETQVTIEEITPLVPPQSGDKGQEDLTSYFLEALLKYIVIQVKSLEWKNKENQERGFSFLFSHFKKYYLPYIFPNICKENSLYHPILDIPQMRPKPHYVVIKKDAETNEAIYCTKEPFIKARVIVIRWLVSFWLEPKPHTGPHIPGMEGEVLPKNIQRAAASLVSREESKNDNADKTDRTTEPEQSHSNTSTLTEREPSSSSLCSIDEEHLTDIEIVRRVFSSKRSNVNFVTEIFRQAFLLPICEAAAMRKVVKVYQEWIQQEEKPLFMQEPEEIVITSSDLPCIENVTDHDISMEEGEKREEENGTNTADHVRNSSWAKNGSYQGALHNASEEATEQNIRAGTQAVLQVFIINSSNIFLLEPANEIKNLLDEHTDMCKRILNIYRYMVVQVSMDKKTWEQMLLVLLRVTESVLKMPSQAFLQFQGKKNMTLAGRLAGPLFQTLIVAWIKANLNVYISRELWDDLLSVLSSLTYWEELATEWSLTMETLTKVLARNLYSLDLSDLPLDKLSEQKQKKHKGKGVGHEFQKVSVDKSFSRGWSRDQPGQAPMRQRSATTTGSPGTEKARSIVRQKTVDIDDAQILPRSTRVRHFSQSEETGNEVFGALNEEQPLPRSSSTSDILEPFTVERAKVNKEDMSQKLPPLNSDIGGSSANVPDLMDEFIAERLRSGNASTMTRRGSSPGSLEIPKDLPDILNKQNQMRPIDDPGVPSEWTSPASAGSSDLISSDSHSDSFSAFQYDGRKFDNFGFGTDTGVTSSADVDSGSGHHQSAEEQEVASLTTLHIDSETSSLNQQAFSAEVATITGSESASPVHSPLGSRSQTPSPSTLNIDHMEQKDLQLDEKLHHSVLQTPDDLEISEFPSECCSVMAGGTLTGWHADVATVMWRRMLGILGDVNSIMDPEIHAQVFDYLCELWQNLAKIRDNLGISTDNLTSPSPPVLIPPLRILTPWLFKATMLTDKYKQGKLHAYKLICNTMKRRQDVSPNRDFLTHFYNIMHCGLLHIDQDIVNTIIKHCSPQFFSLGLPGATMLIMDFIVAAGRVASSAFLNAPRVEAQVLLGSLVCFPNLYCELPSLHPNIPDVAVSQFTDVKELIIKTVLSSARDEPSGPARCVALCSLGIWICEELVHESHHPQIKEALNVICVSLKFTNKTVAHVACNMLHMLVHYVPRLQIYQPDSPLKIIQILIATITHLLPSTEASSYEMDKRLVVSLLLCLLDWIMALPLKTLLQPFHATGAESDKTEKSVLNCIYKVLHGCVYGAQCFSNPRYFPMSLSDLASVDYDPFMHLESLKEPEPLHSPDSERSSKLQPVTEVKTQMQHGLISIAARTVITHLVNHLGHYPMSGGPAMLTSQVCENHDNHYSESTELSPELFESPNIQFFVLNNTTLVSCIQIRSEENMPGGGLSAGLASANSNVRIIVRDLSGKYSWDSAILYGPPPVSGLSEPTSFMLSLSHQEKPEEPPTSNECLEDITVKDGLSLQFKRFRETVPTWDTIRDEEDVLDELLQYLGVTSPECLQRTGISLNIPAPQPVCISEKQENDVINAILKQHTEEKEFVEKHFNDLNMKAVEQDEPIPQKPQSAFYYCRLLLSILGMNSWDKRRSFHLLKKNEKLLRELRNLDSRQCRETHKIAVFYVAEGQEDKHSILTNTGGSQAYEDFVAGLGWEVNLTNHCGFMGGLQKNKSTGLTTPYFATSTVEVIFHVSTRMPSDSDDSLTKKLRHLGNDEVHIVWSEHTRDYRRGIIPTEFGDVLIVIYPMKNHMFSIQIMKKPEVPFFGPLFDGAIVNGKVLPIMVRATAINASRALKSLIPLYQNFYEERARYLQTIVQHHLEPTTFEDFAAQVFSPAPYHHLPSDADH
inactive: erlotinib 0.056 | [1] -0.093 | [2] 0.098 | [3] 0.065 | [4] -0.105 | [5] -0.064 | [6] -0.015 | [7] -0.042 | [8] 0.031 | IRAK-1-4 Inhibitor I 0.004 | ibrutinib 0.047 | [9] -0.06 | ralimetinib 0.01 | [10] 0.002 | [11] -0.01 | [12] -0.039 | [13] 0.02 | [14] -0.007 | [15] 0.038 | [16] -0.081

RAD51C (UniProt O43502)
inactive: erlotinib 0 | [1] -0.053 | [2] 0.023 | [3] -0.074 | [4] -0.003 | [5] 0.001 | [6] -0.004 | [7] 0.017 | [8] 0.02 | IRAK-1-4 Inhibitor I -0.051 | ibrutinib -0.015 | [9] 0.055 | ralimetinib 0.044 | [10] 0.009 | [11] 0.067 | [12] -0.015 | [13] -0.039 | [14] 0 | [15] -0.037 | [16] -0.051

RFWD3 (UniProt Q6PCD5)
Sequence of UniProt Q6PCD5 (Q6PCD5 whole entry, looked up): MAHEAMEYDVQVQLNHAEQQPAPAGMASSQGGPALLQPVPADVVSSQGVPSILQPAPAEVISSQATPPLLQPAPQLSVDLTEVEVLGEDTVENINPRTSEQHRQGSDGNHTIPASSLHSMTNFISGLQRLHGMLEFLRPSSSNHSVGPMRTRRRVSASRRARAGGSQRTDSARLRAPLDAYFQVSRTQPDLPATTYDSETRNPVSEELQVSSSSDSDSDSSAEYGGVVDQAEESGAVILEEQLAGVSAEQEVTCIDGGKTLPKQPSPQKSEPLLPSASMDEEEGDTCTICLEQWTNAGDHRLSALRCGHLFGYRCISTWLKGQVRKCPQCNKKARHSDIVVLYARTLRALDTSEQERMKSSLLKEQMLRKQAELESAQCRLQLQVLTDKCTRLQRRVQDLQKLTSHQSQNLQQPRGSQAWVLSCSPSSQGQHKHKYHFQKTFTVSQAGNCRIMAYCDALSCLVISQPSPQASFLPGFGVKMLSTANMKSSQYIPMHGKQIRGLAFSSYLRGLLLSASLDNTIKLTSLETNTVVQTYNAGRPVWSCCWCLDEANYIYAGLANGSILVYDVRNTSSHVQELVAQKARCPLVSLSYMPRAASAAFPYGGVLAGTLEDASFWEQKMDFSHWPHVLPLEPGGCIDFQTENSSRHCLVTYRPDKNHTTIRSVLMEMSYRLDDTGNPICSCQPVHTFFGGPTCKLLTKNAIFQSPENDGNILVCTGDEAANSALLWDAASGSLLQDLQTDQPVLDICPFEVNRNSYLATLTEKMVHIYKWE
inactive: erlotinib -0.12 | [1] 0.005 | [2] 0.048 | [3] -0.061 | [4] 0.062 | [5] 0.029 | [6] -0.039 | [7] -0.086 | [8] 0.053 | IRAK-1-4 Inhibitor I 0.054 | ibrutinib -0.001 | ralimetinib 0.039 | [10] -0.059 | [11] 0.066 | [12] 0.059 | [13] -0.06 | [14] 0.087 | [15] -0.007

RALA (UniProt P11233)
inactive: erlotinib 0.007 | [1] -0.146 | [2] -0.035 | [3] -0.04 | [4] 0.031 | [5] -0.012 | [6] 0.003 | [7] -0.016 | [8] 0.002 | IRAK-1-4 Inhibitor I 0.04 | ibrutinib 0.009 | [9] -0.01 | ralimetinib 0.006 | [10] -0.05 | [11] 0.034 | [12] -0.002 | [13] -0.001 | [14] 0.057 | [15] -0.048 | [16] -0.023

RARS (UniProt P54136)
inactive: erlotinib 0.037 | [1] 0.029 | [2] -0.023 | [3] 0.023 | [4] 0.043 | [5] 0.029 | [6] -0.025 | [7] -0.005 | [8] 0.005 | IRAK-1-4 Inhibitor I 0.008 | ibrutinib -0.001 | [9] -0.003 | ralimetinib 0.062 | [10] 0.048 | [11] 0.033 | [12] -0.019 | [13] 0.015 | [14] -0.003 | [15] 0.06 | [16] 0.033

RIOK1 (UniProt Q9BRS2)
inactive: erlotinib -0.033 | [1] -0.029 | [2] 0.034 | [3] 0.209 | [5] 0.128 | [7] -0.024 | [8] 0.028 | IRAK-1-4 Inhibitor I -0.02 | ibrutinib 0.006 | [9] 0.251 | ralimetinib 0.002 | [10] -0.003 | [11] -0.005 | [12] 0.004 | [13] -0.009 | [14] 0.015 | [15] -0.009 | [16] 0.249
active: [4] 0.393 | [6] 0.4

RNF24 isoform 2 (UniProt Q9Y225)
inactive: erlotinib -0.146 | [2] -0.053 | [4] 0.083 | ibrutinib -0.051 | [11] 0.33 | [12] -0.026 | [14] 0.092

RALGAPB isoform 3 (UniProt Q86X10)
inactive: [4] -0.146 | [7] -0.119 | [8] 0 | ibrutinib 0.106 | [13] -0.087

ROBO2 isoform 3 (UniProt Q9HCK4)
inactive: erlotinib 0.042 | [2] -0.013 | [5] 0.008 | IRAK-1-4 Inhibitor I -0.062 | [9] -0.015 | ralimetinib 0.103 | [10] -0.287 | [11] -0.045 | [14] 0.022 | [15] 0.177 | [16] -0.053

RDH11 (UniProt Q8TC12)
inactive: erlotinib 0.018 | [1] 0.087 | [2] -0.02 | [3] 0.015 | [5] 0.006 | [6] -0.065 | [7] -0.037 | [8] 0.063 | IRAK-1-4 Inhibitor I 0.012 | [9] -0.021 | ralimetinib 0.005 | [10] -0.043 | [11] 0.068 | [12] -0.013 | [13] -0.039 | [14] -0.037 | [15] -0.039 | [16] -0.111

RLIM (UniProt Q9NVW2)
inactive: [4] -0.021 | ibrutinib 0.014 | [14] 0.465

RUFY2 isoform 1 (UniProt Q8WXA3)
Sequence of UniProt Q8WXA3 (Q8WXA3 whole entry, looked up): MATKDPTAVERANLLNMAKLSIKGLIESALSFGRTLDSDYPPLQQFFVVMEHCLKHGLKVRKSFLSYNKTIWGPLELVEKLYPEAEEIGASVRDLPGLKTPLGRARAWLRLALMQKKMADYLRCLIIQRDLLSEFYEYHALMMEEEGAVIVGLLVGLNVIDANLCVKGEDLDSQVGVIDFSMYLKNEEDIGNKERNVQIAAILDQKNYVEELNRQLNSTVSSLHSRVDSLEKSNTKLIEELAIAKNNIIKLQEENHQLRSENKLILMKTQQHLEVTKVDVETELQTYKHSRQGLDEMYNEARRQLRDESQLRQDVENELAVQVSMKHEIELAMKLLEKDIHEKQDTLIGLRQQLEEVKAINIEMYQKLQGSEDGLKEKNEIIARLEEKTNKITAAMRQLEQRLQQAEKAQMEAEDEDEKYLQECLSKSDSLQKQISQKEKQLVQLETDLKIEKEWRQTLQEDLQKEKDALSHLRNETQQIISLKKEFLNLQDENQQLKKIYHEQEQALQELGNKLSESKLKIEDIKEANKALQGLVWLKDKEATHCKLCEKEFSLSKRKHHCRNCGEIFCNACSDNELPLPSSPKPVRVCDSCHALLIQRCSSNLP
inactive: [1] -0.117 | [3] 0.02 | [4] 0.016 | [5] -0.099 | [6] 0 | [7] -0.01 | [8] 0.041 | IRAK-1-4 Inhibitor I 0.05 | ibrutinib 0.068 | ralimetinib -0.031 | [10] 0.005 | [12] -0.118 | [14] -0.101 | [15] -0.033
